# Compounds with a hit are over-represented: about 7.5% of the library has one in this group of screens.
# FLuc modulator = counter-screen for miR-21 project: firefly luciferase inhibitors or activators. actives 6.9% (n = 360,000). Potency, µM (highest dose often 57.5 µM), for inactives: at the highest dose activity change, negative = inhibition, actives largely listed as inhibitors. P08659. purified FLuc, Km substrates, luminescence inhibition. AID 588342;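 also: plate controls were vehicle for no effect and reference inhibitor for full effect; nearly all actives have a fitted effect of over 55% in size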
# Target sequence (P08659 whole entry, looked up): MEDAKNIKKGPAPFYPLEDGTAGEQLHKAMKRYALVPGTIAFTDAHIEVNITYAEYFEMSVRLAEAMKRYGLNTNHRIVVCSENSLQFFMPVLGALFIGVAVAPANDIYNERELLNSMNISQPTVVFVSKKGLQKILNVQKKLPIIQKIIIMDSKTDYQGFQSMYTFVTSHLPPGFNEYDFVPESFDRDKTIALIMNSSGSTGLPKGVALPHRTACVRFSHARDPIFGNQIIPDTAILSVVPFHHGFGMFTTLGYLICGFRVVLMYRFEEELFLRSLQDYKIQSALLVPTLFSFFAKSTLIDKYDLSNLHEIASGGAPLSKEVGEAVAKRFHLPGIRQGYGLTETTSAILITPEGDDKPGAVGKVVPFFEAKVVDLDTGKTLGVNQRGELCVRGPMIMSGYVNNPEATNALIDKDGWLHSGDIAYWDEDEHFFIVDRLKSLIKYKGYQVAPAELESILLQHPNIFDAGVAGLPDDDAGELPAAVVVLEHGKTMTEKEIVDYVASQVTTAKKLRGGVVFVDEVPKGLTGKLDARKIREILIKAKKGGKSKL
#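 Purified P. pyralis luciferase (10nM final) with 10uM D-luciferin and 10uM ATP (Km levels) in 50mM Tris acetate pH 7.5, 10mM Mg acetate, 0.01% Tween-20, 0.05% BSA; qHTS 6-point titration, ~60 µM downward; luminescence read.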
# KinaseGlo FLuc = counter-screen: inhibitors of Kinase-Glo firefly luciferase; Q27757; Kinase-Glo luciferase, ATP luminescence, 8 min; Potency, µM (series often up to 38.3 µM), inactives show at the top dose activity change, negative = inhibition, actives largely listed as inhibitors; actives 0.28% (n = 200,000); also: % is scaled to controls: 0 for no effect and ±100 for the full control effect; nearly all actives have a fitted effect of over 60% in size
#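 Recombinant Kinase-Glo luciferase, 10 uM ATP (linear range), luciferin; imidazole pH 7.2 / KCl / MgCl2 / Tween / BSA buffer; 8 min RT; luminescence.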
# ELG1 genotox = induces genotoxicity in HEK293T cells with luciferase-tagged ELG1 | actives 1.3% (n = 330,000) | Potency, µM (top dose mostly 46 µM), for the others: at the highest dose activity change, positive = activation, most hits filed as activators | HEK293T ELG1-luciferase reporter, luminescence, 16 h; also: % of control where 0% means no effect; nearly all actives have a fitted effect of over 60% in size
#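 DMSO vehicle served as control against compound-treated ELG1-luciferase HEK293T cells; exposure lasted 16 hr at 37 °C and 5% CO2, followed by ONE-Glo luminescence detection after 30 min.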
# SMN2 splice up = enhancers of SMN2 splice variant expression; HEK293 SMN2-luciferase splicing reporter, luminescence, 30-36 h; Potency, µM (top dose mostly 46.1 µM), for inactives: at the highest dose activity change, positive = activation, hits mostly activators; actives 2.8% (n = 210,000); also: % of control where 0% means no effect; nearly all actives have a fitted effect of over 55% in size
#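 HEK293 cells carry an SMN2 minigene-luciferase reporter in which exon 7 inclusion puts luciferase in frame. Cells were seeded at 2000 cells/well, attached for 10-12 hours, then exposed to compounds for 30-36 hours at 37C before ONE-Glo luminescence.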
# NPC1 prom act = activates the NPC1 promoter; Huh7 NPC1 promoter luciferase reporter, 24 h; Potency, µM (doses to about 9.22 µM), for the others: top-dose activation, hits mostly activators; AID 485313; actives 2.4% (n = 320,000); also: % of control where 0% means no effect; nearly all actives have a fitted effect of over 60% in size
#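 Stable NPC1-promoter luciferase Huh7 line; cpd (DMSO) 24 h, 37 °C, 5% CO2; Amplite luciferase reagent 10 min RT; luminescence readout. qHTS format.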
# Rab9 prom act = activators of Rab9 promoter. Potency, µM (series often up to 9.22 µM), for inactives: at the top dose activation, negative = inhibition, actives largely listed as activators. Huh7 Rab9 promoter-luciferase reporter, luminescence, 24 h. actives 2.8% (n = 320,000); also: % of control where 0% means no effect; nearly all actives have a fitted effect of over 60% in size
#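 Stable Rab9-luc Huh7, 1500 cells/well, 2 h settle; cmpd in DMSO, 24 h, 37 °C/5% CO2; luciferase reagent 10 min RT; luminescence.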
# Active calls of the source: *; ? = inconclusive; . = no result shown; [ ] = remark or other dose. Calls follow the shape of the dose curve; as a rule, active = well fitted curve in the direction sought with a large enough effect; inconclusive = small, poorly fitted or top-dose-only effect, or another doubt; inactive = no such curve, though single readings can be large; an effect the other way counts as inactive or inconclusive. Potency is read from the fitted curve at half-maximal effect.
SMILES,FLuc modulator,KinaseGlo FLuc,ELG1 genotox,SMN2 splice up,NPC1 prom act,Rab9 prom act
O=c1c(Cl)c(NCCCO)cnn1-c1nc2ccccc2[nH]1,12µM*,11.2µM*,16.4µM*,?,?,?
CC(/C=N/NC(=O)CSc1ccccn1)=C\c1ccc(C(C)C)cc1,?,2.4%,?,?,?,22.5%
O=C(Nc1ccc(Cl)cc1)c1csc(Cc2ccccc2)n1,5.36µM*,2.2%,?,?,22.3%,?
O=C(CSc1nc2ccccc2n1Cc1c(F)cccc1Cl)N1CCN(c2ccc(F)cc2)CC1,-4.7%,.,.,-2.1%,.,.
COc1ccc(-n2c(=S)[nH]c3sc(-c4ccccc4)cc3c2=O)c(OC)c1,26.9µM*,.,-1.1%,.,-5.7%,1.1%
CCOC(=O)c1nn(-c2ccc(F)cc2)cc1O,?,8.1%,?,-16.7%,?,?
COc1ccc(-c2cc(-c3nnc(-c4ccncc4)o3)c3ccccc3n2)cc1,2.69µM*,-5.8%,-0.3%,-6.4%[1.84 µM],-3.5%,-3.5%
O=C(Nc1cccc(Cl)c1)NC1CC2CCC1C2 (centres undefined),23.9µM*,.,9.8%,.,26.2%,15.8%
O=C(Nc1ccc(NC(=O)C2CC2)cc1)c1ccco1,19µM*,.,13µM*,.,3.16µM*,1.78µM*
CC1=C(C)CC(C(=O)NCC(=O)c2ccccc2)C(C(=O)O)C1 (centres undefined),15.1µM*,-3.5%,16.4µM*,17.2%,3.8%,21.6%
CC1=CN2C(=N)/C(=C/c3ccc(Sc4ccc(C)cc4)o3)C(=O)N=C2S1,19µM*,3.4%,1.3%,2.4%,6.5%,-8.1%
O=C(Cc1ccccc1)N/N=C/c1ccc(OCC(=O)Nc2ccccc2)cc1,-0.4%,3.1%,-2.2%,-5.3%,-0.6%,8.6%
O=C(CSc1nnc(-c2ccc(O)cc2)o1)N1CCOCC1,?,-1.8%,8.9%,5.4%,23.0%,?
CC(C)Cn1c(/C=C/c2ccccc2)nc2ccccc21,4.78µM*,.,3.6%,.,?,2.82µM*
COc1ccc(OC)c(/C=C/c2ccc3cccc(O)c3n2)c1,13.5µM*,.,?,.,10.6%,6.2%
O=C(N/N=C/c1ccsc1)c1cc2ccccc2o1,?,.,9.4%,.,0.7%,25.3%
CC(=O)Nc1ccc(C(=O)CN2CCN(c3ccccc3)CC2)cc1,-0.8%,.,-2.6%,.,-0.2%,-0.5%
CCOC(=O)c1ccc(NC(=O)c2cn(-c3ccccc3)nc2-c2ccc(OC)c(OC)c2)cc1,-0.8%,.,.,10.0%,.,.
CCCCCCCCCCCCC[N+](C)(C)Cc1ccccc1,.,-1.8%,.,-36.7%,.,.
Cc1ccsc1C(=O)Nc1ccc(S(=O)(=O)N2CCOCC2)cc1,2.6%,.,1.8%,.,-5.1%,1.4%
COc1ccccc1C(=O)NNC(=O)c1ccc(C)cc1,15.1µM*,.,?,.,26.5%,?
COc1cc(C(=O)Nc2ccc(N(C)C)cc2)c([N+](=O)[O-])cc1OC,4.78µM*,-3.9%,?,-3.1%,8.8%,-3.9%
N=c1oc2ccccc2cc1C(=O)Nc1ccccc1,0.757µM*,.,0.82µM*,.,0.501µM*,1.26µM*
Cc1coc2cc3oc(=O)c(CC(=O)N4CCCCC4)c(C)c3cc12,-1.4%,.,.,-2.6%,.,.
CC(=O)Nc1cccc(/C(C)=N/NC(=O)c2ccc(Cl)cc2Cl)c1,19µM*,-1.7%,-0.6%,-26.4%,2.7%,-6.0%
CN1C(=O)/C(=C/c2ccc(OC(=O)c3ccco3)cc2)SC1=S,-1.0%,.,4.1%,.,3.9%,-0.9%
OC1CCCN(c2c3c(nc4cc(-c5cccc(F)c5)nn24)CCCC3)C1 (centres undefined),?,3.7%,?,11.2µM*,?,?

# Screening data deposited in PubChem BioAssay by National Center for Advancing Translational Sciences (NCATS).
